12-LOX inh = inhibitors of human 12S-lipoxygenase ALOX12; P18054; purified 12hLO, xylenol orange hydroperoxide absorbance; Potency, µM (top dose mostly 108 µM), usual class: inhibitors; 580,000 tested, 1.1% active; AID 1671190
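Purified human 12hLO at 150 nM in 25 mM Hepes, 0.01% Triton X-100, pH 7.0, preincubated 15 min at room temperature with compound. Reaction started with 40 uM arachidonic acid, 30 min at room temperature. Hydroperoxide measured by Fe-xylenol orange, 573/405 nm absorbance ratio.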
BAZ2B inh = BAZ2B (human) inhibition; Q9UIF8; AlphaScreen BAZ2B-H3K14Ac peptide displacement; Potency, µM (series often up to 114 µM), most hits filed as inhibitors; 360,000 tested, 4.4% active; AID 504333; also: nearly all actives have a fitted effect of over 60% in size
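AlphaScreen luminescence quantifies BAZ2B engagement of H3K14Ac peptide; the protein and biotinylated peptide are both at 50 nM final, buffer PBS pH 7.4 with 0.01% Tween-20, all steps at room temperature.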
G9a inh = G9a (human) methyltransferase inhibition | Q96KQ7 | G9a H3K9 monomethylation, AlphaScreen, 2 h | Potency, µM (series often up to 102 µM), actives largely listed as inhibitors | 350,000 tested, 8.8% active; also: nearly all actives have a fitted effect of over 75% in size
Target sequence (Q96KQ7 913-1193 limits assumed): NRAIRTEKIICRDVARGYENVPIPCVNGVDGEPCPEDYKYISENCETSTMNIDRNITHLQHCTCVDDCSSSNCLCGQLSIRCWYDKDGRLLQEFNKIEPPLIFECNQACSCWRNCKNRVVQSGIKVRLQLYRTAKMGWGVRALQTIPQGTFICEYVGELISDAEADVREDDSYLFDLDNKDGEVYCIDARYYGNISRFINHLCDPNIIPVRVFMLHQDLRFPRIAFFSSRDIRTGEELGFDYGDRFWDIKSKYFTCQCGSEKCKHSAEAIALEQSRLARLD
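Enzyme 20 nM + cpd, 15 min RT; add b-H3K9 pep 500 nM / SAM 20 uM; 2 h RT; anti-H3K9me1 Ab 0.5 ug/mL + SA donor / anti-rabbit acceptor beads 20 ug/mL each, 10 min; AlphaScreen read.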
JMJD2A Tudor inh = JMJD2A Tudor domain (human) inhibition. O75164. AlphaScreen JMJD2A-Tudor / H3K4me3 peptide binding. Potency, µM (highest dose often 114 µM), most hits filed as inhibitors. 390,000 tested, 4.4% active. AID 504339; also: nearly all actives have a fitted effect of over 50% in size
PLK1 PBD block = PLK1 (human) polo-box domain binding inhibition; P53350; Plk1 PBD binding of FITC phosphopeptide, fluorescence polarization; Potency, µM, actives largely listed as inhibitors; 360,000 tested, 2.8% active; AID 720504; also: series mostly up to about 57 µM; nearly all actives have a fitted effect of over 65% in size
HP1b chromo inh = HP1-beta chromodomain-methylated histone interaction inhibition. 390,000 tested, 0.56% active. Potency, µM (top dose mostly 114 µM), hits mostly inhibitors. AlphaScreen HP1-beta / biotin-H3K9me3 peptide binding. AID 540317; also: nearly all actives have a fitted effect of over 70% in size
Target sequence (P83916 whole entry, looked up): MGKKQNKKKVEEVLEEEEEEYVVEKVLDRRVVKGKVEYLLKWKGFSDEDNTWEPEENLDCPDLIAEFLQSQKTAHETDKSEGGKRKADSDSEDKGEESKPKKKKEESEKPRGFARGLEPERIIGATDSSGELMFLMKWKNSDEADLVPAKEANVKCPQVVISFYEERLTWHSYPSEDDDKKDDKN
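AlphaScreen: HP1-beta (50 nM) preformed 30 min with biotin-H3(1-18)K9me3 peptide (50 nM) in PBS pH 7.4, 0.01% Tween-20. Compound added for 30 min at RT, then streptavidin donor/nickel chelate acceptor beads (10 ug/mL) for 30 min.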
Numbers stand for hits; n = inactive; u = inconclusive; x = no result shown; [ ] = dose if it differs, or a comment. The list is not random: actives were taken first. Their share in the collection is about 9%. Calls follow the shape of the dose curve; as a rule, active = well fitted curve in the direction sought with a large enough effect; inconclusive = small, poorly fitted or top-dose-only effect, or another doubt; inactive = no such curve, though single readings can be large; an effect the other way counts as inactive or inconclusive.

SMILES	12-LOX inh	BAZ2B inh	G9a inh	JMJD2A Tudor inh	PLK1 PBD block	HP1b chromo inh
CCOC(=O)N1CCN(C(=O)COc2ccc(S(=O)(=O)NC(C)C)cc2)CC1	n	n	45µM	n	n	n
CCc1ccc(C2c3[nH]c4ccccc4c3CCN2C(=O)c2cc(C)nn2C)cc1 (stereo not given)	n	u	15.8µM	u	n	n
Oc1ccc(CCC2CCCCN2Cc2nc(Cc3cccc(F)c3)no2)cc1 (stereo not given)	n	x	x	x	x	x
Cc1ccc(C2C3=C(CCCC3=O)N=C3c4ccccc4C(=O)C32)cc1 (stereo not given)	n	28µM	45µM	n	n	u
Cc1ccc(NC(=O)NCCSc2ccc(C)cc2)cc1	n	n	n	n	n	n
Cc1cc(Cl)ccc1-c1ccc(CNC2CN(C(=O)OC(C)(C)C)C2)cc1	n[6.33 µM]	x	x	x	x	x
COc1ccc(C=C2c3ccccc3C(=O)c3ccccc32)c(OC)c1	u	13µM	28µM	x	x	x
CCN(CC)S(=O)(=O)c1ccc(Cl)c(C(=O)Nc2ccc(Cl)cc2[N+](=O)[O-])c1	n	u	8.9µM	u	n	u
O=C(Nc1cnc2ccccc2c1)c1cccnc1	n	n	n	n	n	n
COc1ccc(CN2CCC(CO)(CCCc3ccccc3)CC2)c(Cl)c1OC	n	x	x	x	x	x
C=CCn1c(-c2cccc([N+](=O)[O-])c2)n[nH]c1=S	n	n	13µM	5.6µM	n	n
O=C(c1cn(CCOc2ccc(F)cc2)c2ccccc12)C1CC1	n	x	x	x	x	x
Oc1c(C(c2ccc(Br)cc2)N2CCOCC2)sc2nc(-c3ccco3)nn12 (stereo not given)	u	u	u	n	x	n
COc1ccc(/C=C2\SC(=O)N(CCCC(=O)Nc3ccc(C(=O)O)cc3)C2=O)cc1	u	x	x	x	n	x
CC(C)(C)C(=O)NC(=S)Nc1ccc(S(=O)(=O)Nc2nccs2)cc1	45µM	n	50µM	n	n	n
O=S(=O)(c1ccc(=S)[nH]c1)N1CCN(Cc2ccccc2)CC1	40µM	x	x	n	u	n
CCOc1ccc(N2C(=O)Nc3ccc(Br)cc3C2(O)C(=O)NC(C)C)cc1 (stereo not given)	n	n	n	n	n	n
C#CCOCCOCCOCCNc1nc(N2CCN(C(=O)[C@H]([C@@H](C)CC)n3cc([C@@H](N)Cc4ccc(O)cc4)nn3)CC2)nc(N2CCN(C(=O)[C@H](CCCCN)n3cc([C@@H](N)CC(C)C)nn3)CC2)n1	x	79.4µM	u	x	x	x
COC(=O)CCC(=O)OC1(C)C(=O)C2=COC(c3ccc(OC)cc3)=CC2=C(Br)C1=O (stereo not given)	x	45µM	u	32µM	12µM	u
CCOC(=O)c1ccc(Nc2ncccc2[N+](=O)[O-])cc1	n	7.9µM	x	u	n	u
COC(=O)c1ccc(Cn2c(C)cc(C)[n+]2C)o1	n	u	u	40µM	n	n
COc1ccc(OC)c(S(=O)(=O)Nc2cc3c4c(c2)CC(=O)N4CCC3)c1	n	n	u	n	n	n
COc1ccc(C(C)O)cc1CSc1nc2ccccc2s1 (stereo not given)	n	x	x	x	x	x
COc1cc(/C=C2\SC(=O)N(Cc3ccc(F)cc3)C2=O)cc([N+](=O)[O-])c1O	u	8.9µM	x	28µM	27µM	16µM
COc1cc(CNC2CCCCC2OC)cc(OC)c1 (stereo not given)	n	56µM	u	5.6µM	n	u
SMILES	12-LOX inh	BAZ2B inh	G9a inh	JMJD2A Tudor inh	PLK1 PBD block	HP1b chromo inh
COc1ccc(N(C(=O)c2ccco2)C(C(=O)NC2CCCC2)c2ccncc2)cc1OC (stereo not given)	n	n	71µM	n	n	n
COc1cc(/C=C\C(=O)Nc2cc(=O)n(C)c(=O)n2C)cc(OC)c1OC	n	n	n	n	n	n
CN(C)CCCn1c(SCC(=O)N2c3ccccc3Sc3ccccc32)nc2ccccc2c1=O	n	u	40µM	u	n	u
CC1Cc2ccccc2N1C(=O)c1ccc(N2CCCCC2)c([N+](=O)[O-])c1 (stereo not given)	n	31.6µM	31.6µM	39.8µM	n	u
CCCc1cc(C(=O)Nc2sc(C)c(CC)c2C#N)no1	n	n	n	n	27µM	n
COc1ccc(C(CCN2CCCC2)c2c(O)cc(OC)cc2OC)cc1 (stereo not given)	n	u	n	n	n	n
COc1cc(CN2CCN(Cc3ccccc3C)CC2)cc(OC)c1O	1µM	x	x	x	x	x
Cn1c(CO)nc2c3ccccc3ccc21	n	x	x	n	n	n
O=C(NC(=O)c1ccccc1)Nc1cccc(Cl)c1	n	x	x	x	x	x
